Results on 25 molecules are retold here after PubChem BioAssay AID693 (University of Pittsburgh Molecular Library Screening Center, 2007).

About 130 (0.13%) of roughly 97,000 compounds were called active. Many of the other results were omitted from the sample, so actives are more common in it than they were. A number with no mark means an inactive call. Cut-off read from the data, not from the text of the source: active = inhibition above about 34% (passing the limit was not always enough); inactive = the rest.

Sequence of Serine/threonine-protein kinase PLK1 (Homo sapiens) (P53350 whole entry, looked up): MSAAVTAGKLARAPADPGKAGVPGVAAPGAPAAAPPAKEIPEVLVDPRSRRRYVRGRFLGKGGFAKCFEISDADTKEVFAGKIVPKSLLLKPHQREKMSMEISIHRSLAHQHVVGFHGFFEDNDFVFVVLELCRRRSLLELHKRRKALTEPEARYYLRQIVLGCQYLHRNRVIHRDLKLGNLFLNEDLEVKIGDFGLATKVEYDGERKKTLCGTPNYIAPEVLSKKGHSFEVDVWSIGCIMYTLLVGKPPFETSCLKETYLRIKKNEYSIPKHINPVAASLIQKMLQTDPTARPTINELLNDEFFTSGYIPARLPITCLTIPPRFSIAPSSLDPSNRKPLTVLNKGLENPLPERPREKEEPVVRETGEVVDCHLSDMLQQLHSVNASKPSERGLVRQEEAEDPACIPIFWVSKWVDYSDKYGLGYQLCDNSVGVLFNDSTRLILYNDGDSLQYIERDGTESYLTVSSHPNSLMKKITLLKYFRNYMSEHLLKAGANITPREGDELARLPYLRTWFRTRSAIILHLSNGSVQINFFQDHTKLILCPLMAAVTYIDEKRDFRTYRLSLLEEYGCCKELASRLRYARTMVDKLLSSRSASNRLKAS

This experiment concerns the target Serine/threonine-protein kinase PLK1 (Homo sapiens) (UniProt P53350). Description: blockers of phosphopeptide binding to Plk1 PBD – biochemical, fluorescence polarization, primary screen (AID 693). The following applies: stronger effect = higher value,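 tested at about 20 µM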.
As for `C=C(Cl)COC(=O)C1C2C=CC(C2)C1C(=O)O` (stereo not given), the inhibition was 3.3%.

For the molecule `COc1ccc(CN(CC(=O)NC2CCCC2)C(=O)CCC(=O)Nc2cc(C)on2)cc1`, the inhibition was 4.15%.

For `COc1ccc(C(C)=O)cc1CN1C(=O)NC2(CCCCC2C)C1=O` (stereo not given), the inhibition was 3.66%.

With `O=[N+]([O-])c1ccc(NCCCN2CCOCC2)c(Cl)c1`, the inhibition was -38.6%.

On to `Cc1nn(C)cc1C(=O)NNC(=S)Nc1ccc(Cl)cc1`, for which the inhibition is -11.1%.

On to `CCC(c1nnnn1C(C)(C)C)N(Cc1cc2cccc(C)c2n2nnnc12)C1CCCC1` (stereo not given), for which the inhibition was -13.2%.

For `CC(C)CCNC(=O)Cn1c(=O)oc2cc(S(=O)(=O)N3CC(C)CC(C)C3)ccc21` (stereo not given), the inhibition was -16.6%.

`Cc1nc(-c2ccccc2)sc1-c1nc(-c2ccccc2)ncc1S(=O)(=O)c1ccccc1`: the inhibition is -7.34%.

Consider `COc1ccc(-c2nn(-c3ccccc3)cc2C(=O)Nc2nccs2)cc1OC`, for which the inhibition was 3.37%.

Turning to `Cc1noc(/C=C/c2ccco2)c1S(=O)(=O)N1CCC(C(=O)N2CCc3ccccc32)CC1`, the inhibition was -18.1%.

As to `COc1ccc(OC)c(-n2nnnc2SCC(=O)Nc2cc(C)ccc2OC)c1`, the inhibition is -6.45%.

For `Cc1noc(C)c1C(=O)N1CCOCC1`, the inhibition was -11%.

With `N#CC1=C(N)N(c2ccc(F)cc2)C(=O)C1`, the inhibition was 5.37%.

With `O=S(=O)(NCC1OCCc2ccccc21)c1ccccc1` (stereo not given), the inhibition is -4.11%.

On to `COc1ccc(NC(=O)Cn2c(=O)n(Cc3ccco3)c(=O)c3ccccc32)cc1`, for which the inhibition is 10.4%.

Regarding `Cc1csc2ncc(C(=O)N(Cc3ccccc3)c3ccccn3)c(=O)n12`, the inhibition was -14.3%.

Regarding `Cn1cnc([N+](=O)[O-])c1Sc1ccccc1`, the inhibition was -10.6%.

On to `CCOc1ccc(CN2CCCN(C)CC2)cc1`, for which the inhibition is -6.01%.

Regarding `O=C(NCCOc1ccccc1)c1ccccc1`, the inhibition was -20.9%.

In the case of `COc1cccc(N2CCN(C(=O)Nc3ccc4c(c3)NC(=O)CO4)CC2)c1`, the inhibition is 16.5%.

As to `O=C(COc1ccc(Cl)cc1)NCCC1=CCCCC1`, the inhibition was 14.2%.

`CC1(C)Cc2cccc(OCC(N)=O)c2O1`: the inhibition is 0.26%.

For the molecule `O=C(CCN1CCc2ccccc2C(O)(c2ccccc2)C1)c1ccc2c(c1)OCCO2` (stereo not given), the inhibition is 16.3%.

Regarding `O=C(N/N=C/c1ccc(O)c(O)c1)C1c2ccccc2Oc2ccccc21`, the inhibition was -30.1%.

Regarding `Cc1nc2ccccc2c(-c2ccccc2)c1C(=O)c1ccccc1`, the inhibition was -0.63%.
